Out of some 310,000 compounds screened, about 1,500 (0.48%) were called active.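 How the source made its calls: active means initial fluorescence not abnormally high and integrated response B-score, plate-corrected, over 3 SD above library mean; inactive means the rest.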 The list comes from a sample in which actives are over-represented; it also holds similar structures and randomly drawn compounds.

Chain of High affinity choline transporter 1 (Homo sapiens) (Q9GZV3 whole entry, looked up): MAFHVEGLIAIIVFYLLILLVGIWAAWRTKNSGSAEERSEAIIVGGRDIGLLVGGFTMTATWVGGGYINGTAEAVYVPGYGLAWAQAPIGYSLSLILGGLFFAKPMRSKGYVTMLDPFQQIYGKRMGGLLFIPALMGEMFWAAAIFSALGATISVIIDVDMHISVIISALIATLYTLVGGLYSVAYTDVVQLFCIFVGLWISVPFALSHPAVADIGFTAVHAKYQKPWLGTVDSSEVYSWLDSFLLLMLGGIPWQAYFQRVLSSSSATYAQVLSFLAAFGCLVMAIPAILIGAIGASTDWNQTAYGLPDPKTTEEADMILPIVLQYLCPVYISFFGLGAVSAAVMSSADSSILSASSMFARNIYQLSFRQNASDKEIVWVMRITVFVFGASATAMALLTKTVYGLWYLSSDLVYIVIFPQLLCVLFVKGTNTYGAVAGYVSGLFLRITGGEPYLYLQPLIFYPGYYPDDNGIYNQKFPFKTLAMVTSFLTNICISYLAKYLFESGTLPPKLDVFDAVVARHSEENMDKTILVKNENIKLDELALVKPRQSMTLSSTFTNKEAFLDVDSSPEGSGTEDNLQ

This assay concerns the target High affinity choline transporter 1 (Homo sapiens) (UniProt Q9GZV3). Description: CHT positive allosteric modulators, primary screen, cell-based, membrane potential dye, choline EC20 (AID 488977). The following applies: CHT-expressing cells, at 10 µM, LV-AA mutant CHT in HEK293 cells; active compounds read high.
On to `N=c1c2c3c(sc2nc2n1CCCCC2)CCCC3`, for which the B-score entry was “inactive”.
For the molecule `CN1CCN(C2Cc3ccc(Cl)cc3Sc3ccc(F)cc32)CC1` (stereo not drawn), the B-score result is “inactive”.
Then `Cc1cccn2c(=O)c3cc(C#N)c(=O)n(CCCN4CCOCC4)c3nc12`, with 7.22 (active); and `O=C(NCCc1ccco1)C(=O)NCCC1CCCCN1S(=O)(=O)c1ccccc1` (stereo not drawn), with “inactive”.
Next, `CS(=O)(=O)N(CC(O)Cn1c2ccccc2c2ccccc21)c1cccc2ccccc12` (stereo not drawn): “inactive”; `CCN1C(=O)[C@H]2[C@@H](c3ccc(-c4ccc(OC)cc4)cc3)N[C@@](Cc3ccccc3)(C(=O)OC)[C@H]2C1=O`: “inactive”; `COc1ccc2sc(N(CCCN(C)C)C(=O)c3ccc(S(=O)(=O)N(C)C4CCCCC4)cc3)nc2c1`: “inactive”.
Take `COc1ccc(C(=O)CN(C(=O)c2ccc(Cl)cc2)N2C(=O)c3ccccc3C2=O)cc1`: the B-score result was “inactive”.
For the molecule `Nc1nc(SCC(=O)NCCN2CCOCC2)nc2sc3c(c12)CCC3`, the B-score entry was “inactive”.
For the molecule `COc1cccc(CNC(=O)C(=O)NCCC2CCCCN2S(=O)(=O)c2ccc(C)cc2)c1` (stereo not drawn), the B-score entry was “inactive”.
Then `O=C(Nc1ncccc1O)c1ccc(C(=O)c2ccccc2)cc1`, with “inactive”; and `COc1cc(/C=N/NC(=O)c2cc(-c3ccccc3C)nc3ccccc23)cc(OC)c1O`, with “inactive”; and `CCCCCCCCn1c2c(c(=N)c3c1CCC3)CCCC2`, with 12.2 (active).
With `O=[N+]([O-])c1ncc(Br)cc1Nc1ccccc1`, the B-score entry is “inactive”.
As for `Nc1nonc1-n1nnc(C(=O)N/N=C/c2ccccc2O)c1CN1CCCC1`, the B-score entry is “inactive”.
Regarding `COc1ccc(NC(=O)CN(C)C(=O)CC2CCCCC2)cc1`, the B-score entry is “inactive”.
Take `COc1ccc(C(=O)NCC2CCCN2S(=O)(=O)c2cccs2)cc1OC` (stereo not drawn): the B-score result was “inactive”.
Take `c1ccc2c(C[n+]3csc4ccccc43)cccc2c1`: the B-score entry was “inactive”.
Next, `O=C(Nc1ncccc1O)c1ccc(S(=O)(=O)N2CCCCCC2)cc1`: “inactive”.
Take `CCCCCC(=O)N1CCN(S(=O)(=O)c2ccc3c(c2)OCCCO3)CC1`: the B-score entry is “inactive”.
For `CC(OC(=O)C1CC(=O)N(Cc2ccccc2)C1)C(=O)Nc1ccccc1[N+](=O)[O-]` (stereo not drawn), the B-score result was “inactive”.
Next, `Cc1cccc(N2CCN(c3ccc(C(N)=O)cc3[N+](=O)[O-])CC2)c1C`: “inactive”; `CC(C)CC(COCc1ccc(Cl)cc1)N1CCN(C(=O)c2ccc(C(F)(F)F)cc2)CCC1=O` (stereo not drawn): 6.29 (active).
As for `CC1=CC(C)(C)N(C(=O)CSc2nnc(-c3ccccc3)o2)c2ccc(C)cc21`, the B-score was 9.98 (active).
Consider `Cc1c(CCOC(=O)c2cc([N+](=O)[O-])ccc2Cl)sc[n+]1CCCCS(=O)(=O)[O-]`, for which the B-score entry is “inactive”.
Turning to `Cc1c(OC(C)C(=O)NCC2CCC(C(=O)O)CC2)ccc2c1oc(=O)c1ccccc12` (stereo not drawn), the B-score result is “inactive”.
Turning to `O=C(O)c1ccc2c(=O)n3c(nc2c1)/C(=C/c1ccc(Cl)c([N+](=O)[O-])c1)CC3`, the B-score result was “inactive”.
`COc1cc(OC)c(NC(=O)c2ccc(Br)o2)cc1Cl`: the B-score entry was “inactive”.
`N#Cc1ccc(/C=C2\CCn3c2nc2cc(C(=O)O)ccc2c3=O)cc1`: the B-score is 6.78 (active).
In the case of `O=C1N[C@@H](Cc2ccccc2)C(=O)N2[C@H]1C[C@]1(Br)c3ccccc3N(S(=O)(=O)c3ccccc3)[C@H]21`, the B-score result is “inactive”.
As for `Cn1c(=O)[nH]c(=O)c2c1nc(N1CCN(CCO)CC1)n2CCSc1nc2ccccc2s1`, the B-score is 7.66 (active).
Turning to `CCCCn1c(N)c(N(CC(C)C)C(=O)c2ccc(Br)o2)c(=O)[nH]c1=O`, the B-score entry is “inactive”.
In the case of `CCN1/C(=C\c2ccc3ccccc3[n+]2CC)Sc2cc(C)ccc21`, the B-score entry was “inactive”.
Regarding `Cc1cccc(C(=O)Nc2ccccc2N2CCN(c3ccc(F)cc3)CC2)c1`, the B-score entry was “inactive”.
Consider `c1ccc(Nc2nc(N3CCOCC3)c3ccccc3n2)cc1`, for which the B-score entry was “inactive”.
`Cc1nc(/N=C(\N)NC(=O)NC2CCCCC2)nc2ccccc12`: the B-score result is “inactive”.
For the molecule `CCOC(=O)CN(C)S(=O)(=O)c1ccc(-c2cc(C(=O)OC)sc2C(F)(F)F)cc1`, the B-score entry is “inactive”.
On to `CCN1C(=S)N[C@@H](CCc2ccccc2)[C@H](C(=O)OC)[C@H]1C`, for which the B-score entry is “inactive”.
Consider `N=c1c2c3c(sc2ncn1CCCN1CCOCC1)CCCCC3`, for which the B-score was 6.58 (active).
With `CCN(CC(=O)Nc1cccc(S(=O)(=O)N2CCCCC2)c1)Cc1ccccc1`, the B-score entry was “inactive”.
For the molecule `Fc1ccccc1COc1cccc2cccnc12`, the B-score entry was “inactive”.
Next, `Cc1ccccc1N1CCN(CCCOc2ccc3c(C)cc(=O)oc3c2)CC1`: “inactive”; `CCC(=O)c1ccc(N2CCN(C(=O)c3cc([N+](=O)[O-])ccc3F)CC2)c(F)c1`: “inactive”.
As for `CC(=O)N1CC[n+]2c(-c3ccc([N+](=O)[O-])cc3)csc21`, the B-score is 7.27 (active).
On to `COc1ccccc1CNC(=O)C1CCN(S(=O)(=O)c2ccc3c(c2)OCCO3)CC1`, for which the B-score entry was “inactive”.
Then `CCn1cc(S(=O)(=O)c2cccc(C)c2)c(=O)c2cc(F)c(N3CCN(C)CC3)cc21`, with 8.24 (active); and `COc1ccc(-c2ccc3nnc(SCC(=O)Nc4ccc(NC(C)=O)cc4)n3n2)cc1`, with “inactive”; and `CCCCCN(C(=O)CCC(=O)OCCOc1ccc(OC)cc1)c1c(N)n(CCCC)c(=O)[nH]c1=O`, with “inactive”.
Regarding `CCOC(=O)c1cn(CC)c2cc(F)c(F)cc2c1=O`, the B-score is 7.03 (active).
`Cc1ccc(NC(=O)c2cnc(SCC(=O)NCC3CCCO3)n(C)c2=O)cc1` (stereo not drawn): the B-score result was “inactive”.
For `C#CCOCCOCCOCCNc1nc(N2CCN(C(=O)CCCCCCCCCCNC(=O)[C@H]([C@@H](C)CC)n3cc(CCCCN=C(N)N)nn3)CC2)nc(N2CCN(C(=O)CCCCCCCCCCNC(=O)[C@H](CO)n3cc(CCCSC)nn3)CC2)n1`, the B-score entry was “inactive”.
Take `COc1ccc(S(=O)(=O)N2CCCCCC2)cc1C(=O)N(C)Cc1cccc(OC)c1OC`: the B-score result was “inactive”.
On to `Cc1cc(Nc2ccc(Br)cc2)nc2ccccc12`, for which the B-score result is “inactive”.
For the molecule `COc1ccccc1-c1nnc(-c2ccc(F)cc2)o1`, the B-score result is “inactive”.
Next, `Cn1c(=NC(=O)c2cnccn2)sc2ccccc21`: 7.8 (active); `COc1cccc(OCC(=O)Nc2ccccc2C(N)=O)c1`: “inactive”; `Cc1ccc(/C=C2\CCn3c2nc2cc(C(=O)O)ccc2c3=O)c(C)c1`: “inactive”.
As for `CCC1Nc2ncnc(N3CCN(c4ccccc4)CC3)c2N(Cc2ccc(Cl)cc2)C1=O` (stereo not drawn), the B-score result was “inactive”.
